Test results published in ChEMBL document CHEMBL3433997, “St. Jude Leishmania screening dataset” (2016).

Experiments:
Format in all cases: functional
[1] = biological target: Solute carrier family 2, facilitated glucose transporter member 1 (Homo sapiens) (UniProt P11166); assay: ST_JUDE_LEISH: Cytotoxicity at 2uM final concentration against transgenic Leishmania Mexicana promastigotes LmGLUT1 that are glucose transport deficient and complemented with the human glucose transporter GLUT1. Activity is measured by DNA content using SYBR green in vitro
[2] = biological target: Hexose transporter 1 (Plasmodium falciparum) (UniProt O97467); assay: ST_JUDE_LEISH: Cytotoxicity at 2uM final concentration against transgenic Leishmania Mexicana promastigotes LmPfHT that are glucose transport deficient and complemented with the Plasmodium falciparum hexose transporter. Activity is measured by DNA content using SYBR green in vitro
[3] = biological target: Glucose transporter (Leishmania mexicana) (UniProt O61059); assay: ST_JUDE_LEISH: Cytotoxicity at 2uM final concentration against transgenic Leishmania Mexicana promastigotes LmGT2 that are glucose transport deficient and complemented with the L. Mexicana glucose transporter 2. Activity is measured by DNA content using SYBR green in vitro

Solute carrier family 2, facilitated glucose transporter member 1 (Homo sapiens), sequence (P11166 whole entry): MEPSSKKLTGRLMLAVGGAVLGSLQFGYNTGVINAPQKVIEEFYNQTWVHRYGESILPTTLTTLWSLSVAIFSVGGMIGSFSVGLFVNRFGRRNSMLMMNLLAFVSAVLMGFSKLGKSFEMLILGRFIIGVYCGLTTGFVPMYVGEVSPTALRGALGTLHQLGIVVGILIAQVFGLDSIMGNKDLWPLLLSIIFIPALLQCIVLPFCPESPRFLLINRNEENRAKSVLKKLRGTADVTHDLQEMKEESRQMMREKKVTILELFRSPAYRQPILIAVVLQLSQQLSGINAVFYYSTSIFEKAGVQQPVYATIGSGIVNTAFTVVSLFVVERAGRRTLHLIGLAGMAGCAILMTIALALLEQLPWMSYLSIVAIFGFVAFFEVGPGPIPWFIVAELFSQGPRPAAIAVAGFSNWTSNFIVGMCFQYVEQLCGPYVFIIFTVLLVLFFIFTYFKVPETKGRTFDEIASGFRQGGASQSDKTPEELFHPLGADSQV

Row | SMILES | inhibition [1] [%] | inhibition [2] [%] | inhibition [3] [%]
1 | O=C(O)Cc1ccc(-c2c[nH]c3ncc(-c4cccc5ncccc45)cc23)cc1 | 2.28 | 1.77 | 0.63
2 | CC(=O)N(C)C1CCN(Cc2ccc(-c3ccc(-c4nc5cc(F)ccc5[nH]4)s3)cc2)C1 (centres undefined) | 8.07 | 5.96 | 6.2
3 | CCOC(=O)c1cnc2c(OC)cc(OC)c(Cl)c2c1Nc1cccc(C)c1C | 0.67 | -0.69 | -6.14
4 | c1ccc(Oc2ccc(Nc3nncc4ccccc34)cc2)cc1 | 1.62 | 0.25 | -4.56
5 | CCOC(=O)C(NC(=O)Cc1ccccc1)C(C)C (centres undefined) | -2.58 | -2.35 | -3.14
6 | N=C(N)c1ccc(-c2cc(-c3cccc(C(=N)N)c3)on2)cc1 | 3.39 | 0.98 | 2.32
7 | C=CC[C@H](C[C@H](O)[C@H](Cc1ccccc1)NC(=O)c1ccc(-c2cccnn2)cc1)C(=O)NC1CCCCC1 | -1.55 | -0.85 | -1.31
8 | CCC1(C)CC(CCNCc2ccccc2O)(c2ccccc2OC)CCO1 (centres undefined) | 0.62 | -0.31 | 0.88
9 | COc1ccccc1C1CCN(CCCCNC(=O)c2ccc(/C=C/c3cc(Cl)cc(Cl)c3)cc2)CC1 | 2.68 | 2.81 | 1.77
10 | CN1CCCc2ccc(NC(=O)C=Cc3ccc(-c4ccc(F)cc4F)o3)cc2C1 | 0.88 | 0.81 | 2.73
11 | CC(CN1CCN(C)CC1)C(=O)Nc1ccc(-c2csc(-c3nc4ccccc4[nH]3)c2)cc1 (centres undefined) | 4.03 | 5.18 | 5.51
12 | CN1CCC(NCc2ccc(-c3ccc(S(=O)(=O)NCc4ccccc4)s3)cc2)CC1 | 6.58 | 6.78 | 4.55
13 | FC(F)(F)Oc1cccc(CNc2noc(-c3sccc3Br)n2)c1 | 2.52 | 2.93 | 0.8
